HP1b chromo inh = HP1-beta chromodomain-methylated histone interaction inhibition | hit rate 0.56% among 390,000 | AlphaScreen HP1-beta / biotin-H3K9me3 peptide binding | P83916 | Potency, µM (titrated, usually from 114 µM), hits mostly inhibitors; note: nearly all actives have a fitted effect of over 70% in size
Target sequence (P83916 whole entry, looked up): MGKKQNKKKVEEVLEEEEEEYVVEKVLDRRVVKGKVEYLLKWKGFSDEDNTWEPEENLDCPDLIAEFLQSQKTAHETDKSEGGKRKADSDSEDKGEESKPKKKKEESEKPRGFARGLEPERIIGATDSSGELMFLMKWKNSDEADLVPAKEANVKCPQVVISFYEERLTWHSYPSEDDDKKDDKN
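AlphaScreen: HP1-beta (50 nM) preformed 30 min with biotin-H3(1-18)K9me3 peptide (50 nM) in PBS pH 7.4, 0.01% Tween-20. Compound added for 30 min at RT, then streptavidin donor/nickel chelate acceptor beads (10 ug/mL) for 30 min.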
Six1-Eya2 inh = blocks human Six1 binding to Eya2. hit rate 0.56% among 360,000. activity change, % (no concentration beside the values). AlphaScreen GST-Six1/His-Eya2 binding, biochemical; hits give low values. Q15475+O00167; in the data active = activity change below about -65%; inconclusive = mostly about -30% to -63%
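AlphaScreen luminescence read after one hour at 37 °C in darkness. Pin-transferred compounds met GST-Six1 and His-Eya2 protein (5X stock 250 nM/500 nM) plus glutathione donor and Ni-chelate acceptor beads (5X, 50 ug/mL).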
BAZ2B block = BAZ2B (human) inhibition. Potency, µM (series often up to 114 µM), most hits filed as inhibitors. AlphaScreen BAZ2B-H3K14Ac peptide displacement. hit rate 4.4% among 360,000; note: nearly all actives have a fitted effect of over 60% in size
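In this displacement format the biotinylated H3(5-23) peptide acetylated at Lys14 serves as ligand at 50 nM, with BAZ2B at 50 nM in PBS pH 7.4 containing 0.01% Tween-20. Donor and acceptor beads are 10 ug/mL final.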
JMJD2A Tudor inh = inhibitors of human JMJD2A Tudor domain | O75164 | AlphaScreen JMJD2A-Tudor / H3K4me3 peptide binding | Potency, µM (series often up to 114 µM), actives largely listed as inhibitors | hit rate 4.4% among 390,000; note: nearly all actives have a fitted effect of over 50% in size
TDP1 inh = inhibitors of human tyrosyl-DNA phosphodiesterase TDP1. AID 485290. hit rate 0.28% among 350,000. Potency, µM (series often up to 130 µM), usual class: inhibitors. recombinant TDP1, AlphaScreen DNA substrate cleavage. Q9NUW8; note: nearly all actives have a fitted effect of over 40% in size
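Recombinant human Tdp1 (E. coli-expressed, 1 nM final) preincubated with compounds 15 min at room temperature, then 5'-biotin/3'-phosphotyrosine-FITC DNA substrate (15 nM final) added for 5 min. AlphaScreen beads (10 ug/ml final) added 10 min; cleavage lowers signal.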
CtBP-E1A blk = CtBP/E1A binding inhibition; AlphaScreen GST-E1A/His-CtBP binding, 1536-well; hits give low values; activity change, % (no concentration beside the values); hit rate 0.49% among 340,000; AID 651724; in the data active = activity change below about -65%; inconclusive = mostly about -30% to -63%
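AlphaScreen with 125 nM GST-E1A and 125 nM His-CtBP (5X stocks) in Tris pH 8.0, 300 mM NaCl, BSA, Tween 20, TCEP. Compounds preincubated 2 h at 37 deg C, then glutathione donor/nickel acceptor beads added for 1 h at 37 deg C in dark.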
Numbers stand for hits; . = inactive; ? = inconclusive; / = no result given; [ ] = another dose, or the depositor's remark. In the library only some 5.3% were active in any assay of this set; here they are far more common. Unless noted, calls come from the whole dose curve; as a rule, active = well fitted inhibition curve with a large enough effect; inconclusive = small, poorly fitted or top-dose-only effect; inactive = no such curve, though single readings can be large or run the other way.

SMILES	HP1b chromo inh	Six1-Eya2 inh	BAZ2B block	JMJD2A Tudor inh	TDP1 inh	CtBP-E1A blk
CCC(c1nnnn1CCOC)N1CCN(c2nc3ccccc3s2)CC1 (stereo unspecified)	.	.	.	.	.	.
Cc1ccc(NC(=O)CN2C(=O)S/C(=C\c3ccccn3)C2=O)cc1	.	.	.	.	.	/
CCOC(=O)/C(C#N)=C1/C(=O)N(Cc2ccccc2)c2ccccc21	14µM	.	25µM	25µM	.	.
COc1ccc(CNC(=O)C2(c3cccs3)CCOCC2)cc1	.	/	.	.	.	/
CCCC(=O)NC(c1ccccc1OC)c1ccc2cccnc2c1O (stereo unspecified)	.	-88	25µM	56µM	.	-84
Nc1nc(-c2ccco2)c(-c2ccco2)s1	?	?	44.7µM	?	.	.
CC(=O)c1sc(C(=O)O)c(-c2ccco2)c1-c1ccco1	.	.	.	.	50.1µM	/
Cc1ccccc1Cn1c(SCc2ccc(C(=O)NC3CCCCC3)cc2)nc2ccncc21	.	/	.	.	.	/
COC(=O)C1=C(C)N(Cc2ccccc2)C(=NCCc2c[nH]c3ccccc23)N[C@H]1c1cccc(C(F)(F)F)c1	.	.	?	56.2µM	.	.
CC1(C)O[C@H]2[C@@H](O1)[C@@H](C(=O)Nc1ccc(F)c(F)c1)O[C@@H]1OC(C)(C)O[C@@H]12	.	/	.	.	.	/
CN1CCN(CC(C)(C)NS(=O)(=O)c2ccccc2)CC1	.	.	/	.	.	.
O=C(O)c1ccc(Cl)c2c1C1C=CCC1C(c1ccccn1)N2 (stereo unspecified)	/	/	25.1µM	/	?	/
Cc1ccc(CN(C(=O)COc2ccc(C(C)C)cc2)C2CCS(=O)(=O)C2)o1 (stereo unspecified)	.	/	?	?	.	/
CCc1ccc(CNc2ccc3c(c2)ncn3C)cc1	?	.	45µM	?	.	.
O=C(CCl)Nc1c2c(nn1-c1ccccc1)CSC2	.	.	.	44.7µM	.	.
CCN(CC)CCNC(=O)CCn1c(=S)[nH]c2cc3c(cc2c1=O)OCO3	.	.	.	50µM	.	.
Cc1ccc2nc(/C(C#N)=C\c3ccc(N4CCCCC4)c([N+](=O)[O-])c3)[nH]c2c1	?	?	45µM	5.6µM	.	.
NS(=O)(=O)c1ccc(N/N=C/c2ccc(C(=O)O)cc2)c([N+](=O)[O-])c1	.	.	?	.	.	.
Cc1ccc(O)c(N=Nc2ccc(S(=O)(=O)N3CCCC3)cc2)c1	.	.	4µM	?	.	.
COc1ccc(C(=O)Nc2nc(-c3ccccn3)cs2)cc1S(=O)(=O)N1CCOCC1	.	-93	/	25µM	.	/
CCn1c(SCc2nc3sc(C(=O)O)c(C)c3c(=O)[nH]2)nnc1-c1ccc(Cl)cc1	.	.	56µM	.	.	.
O=C(CCCn1c(=S)[nH]c2cc3c(cc2c1=O)OCO3)N1CCN(C2CCCCC2)CC1	.	.	.	79µM	.	.
COc1ccc(C)c2sc(N(Cc3cccnc3)C(=O)CCc3ccccc3)nc12	.	/	.	.	.	/
CC(=O)Nc1cc(OC(C)=O)c2nonc2c1OC(C)=O	.	.	?	.	.	?
Cc1ccccc1Nc1c(-c2ccco2)nc2c(C)cccn12	?	/	25.1µM	?	.	/
SMILES	HP1b chromo inh	Six1-Eya2 inh	BAZ2B block	JMJD2A Tudor inh	TDP1 inh	CtBP-E1A blk
Cc1ccc(OCC(O)CN2CC3(C)CC2CC(C)(C)C3)cc1 (stereo unspecified)	?	.	?	1.1µM	.	.
O=C(O)c1ccc(-n2cc(-c3cc4ccccc4oc3=O)[nH]c2=S)cc1	.	.	.	1.3µM	.	.
Cc1cccc(OCC(=O)N2CCN(C(=O)COc3ccc(Cl)cc3)CC2)c1	.	.	.	.	/	.
COc1ccc(C)c2sc(N(Cc3cccnc3)C(C)=O)nc12	.	/	.	.	.	/
COc1ccccc1NC(=O)Cn1c(C)cc(=O)c2cccc(OC)c21	.	.	.	.	.	?
CCCCCNc1nc(N2CCCC2)c2c(c1C#N)CCN(C)C2	.	.	?	56.2µM	.	.
O=C(CN1CCCCCCC1)N/N=C/c1ccc(F)c(F)c1	.	.	.	3.2µM	.	.
COc1ccccc1CCNC(=O)c1ccc2c(c1)c(C)c(C)n2C	?	/	?	?	.	/
Cc1nnc(NC(=O)CSCc2cc(=O)c3ccccc3[nH]2)s1	.	/	.	.	39.8µM	/
NC(=S)N=Nc1c(O)[nH]c2ccc(F)cc12	.	-80	.	?	.	.
Cc1nn(C)c2c1c(C(F)(F)F)cc(=O)n2Cc1cccc(Br)c1	.	/	.	.	.	/
COc1ccccc1C(=O)Nc1c(C(=O)N(CCN(C)C)Cc2ccco2)oc2ccccc12	.	.	?	44.7µM	.	/
CCc1nn(C(C)C(=O)NCCc2ccccc2)c(=O)c2cc3occc3n12 (stereo unspecified)	.	.	.	.	.	.
Cc1cc(C(=O)O)ccc1-c1ccc(/C=C2\NC(=O)N(Cc3ccccc3Cl)C2=O)o1	?	.	45µM	45µM	.	.
Cc1ccc(NC2=C(c3ccc(C(F)(F)F)cc3)C(=O)c3ccccc32)cc1C	.	/	56µM	56µM	.[12.3 µM]	/
Cc1ccc(S(=O)(=O)Nc2cc(=O)[nH]c(SCC(=O)Nc3ccccc3Cl)n2)cc1	.	.	56µM	.	35µM	.
Fc1ccccc1SCc1nnc(-c2ccccc2Br)o1	.	.	.	11µM	/	.
Cc1ccc(C)c(/C=N/n2cc(-c3ccccc3)[nH]c2=S)c1	.	.	.	?	.	.
CC(C)OCCCNC1=C(Cl)C(=O)c2ccccc2C1=O	35.5µM	.	10µM	39.8µM	.	.
CCOc1ccc(-c2nnc(SCC(=O)NCCC(C)C)nc2-c2ccc(OCC)c(OC)c2)cc1OC	.	/	.	.	.	/
C=CCn1c(O)c(N=NC(=S)Nc2ccc(OC)c(Cl)c2)c2ccccc21	?	?	7.94µM	?	.	.
CN(C)c1ccc(NC(=O)c2ccc(Cn3cc([N+](=O)[O-])cn3)cc2)cc1	45µM	?	25µM	50µM	.	?
COc1ccc2c(c1)c[n+](C)c1c3cc(OC)c(OC)cc3ccc21	/	.	/	/	/	.
O=C(C1CCN(S(=O)(=O)N2CCOCC2)CC1)N1CCN(Cc2ccc3c(c2)OCO3)CC1	.	.	.	.	.	.
Cc1cccc(OCC(O)CN2CCNCC2)c1 (stereo unspecified)	.	.	.	.	.	.
Cc1ccc(/C=C2/NC(=O)N(Cc3ccccc3)C2=O)o1	.	.	.	?	.	.
COc1ccc(OC)c(NC(=O)C2CCN(S(=O)(=O)c3ccc4c(c3)CCCC(=O)N4)CC2)c1	.	/	.	.	.	/
O=C(c1ccccc1Cl)N1CCCC(c2nc3c(nnn3Cc3ccc(F)cc3F)c(=O)[nH]2)C1 (stereo unspecified)	.	/	.	.	.	/
NC(c1csc(Nc2ncccn2)n1)C1CCCCC1 (stereo unspecified)	/	?	/	/	/	-67.5
Cc1cc(NS(=O)(=O)c2ccc3c(c2)CCC(=O)N3)ccc1Cl	/	/	/	.	.	/

Screening results deposited in PubChem by National Center for Advancing Translational Sciences (NCATS).
